From the supplement of paper PMC10849652
The full data set covers some 7,900 targets. This sample favours those with a hit. About 0.6% of all pairs of compound and target were hits.

Columns and labels:
Assay in all cases: log2 fold change, soluble protein after heating vs DMSO (PISA); higher = thermal stabilisation; K562 cells, 10 uM, 30 min; active = over 0.2 and 3.5 SD of the protein, either way, in both replicates (recomputed)
[1] = compound: NC(=O)Nc1cc(-c2cccc(F)c2)sc1C(=O)N[C@H]1CCCNC1
Outline: (§1)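 K562 cells at 2×10^6 cells/mL were treated with 10 μM compound for 30 min. Aliquots were heated for 3 min across 48°C-58°C, pooled, and extracted in PBS with 0.5% NP-40 at 4°C; soluble protein was the supernatant after 21,000xg for 90 min. Soluble protein was quantified by TMTpro 16plex LC-MS/MS with channel sums equalised, and reported as log2 fold change in thermal stability against DMSO controls, with values from duplicates.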

[2] = compound: NC(=O)c1cnc(N[C@@H]2CCCC[C@@H]2N)nc1Nc1cccc(-n2nccn2)c1
Outline: as §1

[3] = compound: NC1(c2ccc(-c3nc4ccn5c(=O)[nH]nc5c4cc3-c3ccccc3)cc2)CCC1
Outline: as §1

[4] = compound: NCC(=O)Nc1ccc(-n2nc(C(F)(F)F)cc2-c2ccc3c(ccc4ccccc43)c2)cc1
Outline: as §1

[5] = compound: Nc1ccccc1NC(=O)c1ccc(CNC(=O)OCc2cccnc2)cc1 [entinostat]
Outline: as §1

[6] = compound: O=C(CCCCCCC(=O)Nc1ccccc1)NO [vorinostat]
Outline: as §1

[7] = compound: O=C(CCCCCCNC(=O)c1cnc(N(c2ccccc2)c2ccccc2Cl)nc1)NO [citarinostat]
Outline: as §1

[8] = compound: O=C(O)c1ccc2c(c1)nc(Nc1cccc(Cl)c1)c1ccncc12 [silmitasertib]
Outline: as §1

[9] = compound: O=C1NC(=O)C(c2cnc3ccccn23)=C1c1cn2c3c(cc(F)cc13)CN(C(=O)N1CCCCC1)CC2
Outline: as §1

[10] = compound: c1cc(OCCN2CCCCC2)cc(-c2n[nH]c3ccc(-c4nnc[nH]4)cc23)c1
Outline: as §1

[11] = compound: c1cn2cc(-c3ccc4cn[nH]c4c3)nc(Nc3ccc(N4CCOCC4)cc3)c2n1 [entospletinib]
Outline: as §1

Measured: log2 fold change

DDOST (UniProt P39656)
Sequence of UniProt P39656 (P39656 whole entry, looked up): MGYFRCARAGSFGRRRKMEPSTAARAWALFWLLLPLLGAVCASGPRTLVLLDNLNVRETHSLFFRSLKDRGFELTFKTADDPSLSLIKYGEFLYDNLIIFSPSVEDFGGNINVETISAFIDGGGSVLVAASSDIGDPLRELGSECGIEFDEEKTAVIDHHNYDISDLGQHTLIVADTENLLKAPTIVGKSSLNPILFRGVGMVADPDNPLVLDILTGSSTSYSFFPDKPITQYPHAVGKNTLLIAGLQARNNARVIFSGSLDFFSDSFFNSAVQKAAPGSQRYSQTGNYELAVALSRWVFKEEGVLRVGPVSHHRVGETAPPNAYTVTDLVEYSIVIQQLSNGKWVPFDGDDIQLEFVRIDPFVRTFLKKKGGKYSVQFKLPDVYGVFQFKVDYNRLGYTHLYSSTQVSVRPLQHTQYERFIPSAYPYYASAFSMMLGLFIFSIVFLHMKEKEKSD
inactive: [1] 0.003 | [2] -0.013 | [3] -0.057 | [4] 0.014 | [5] 0.007 | [6] -0.036 | [7] 0.017 | [8] 0.05 | [9] -0.017 | [10] -0.116 | [11] -0.014

FAM117A (UniProt Q9C073)
Sequence of UniProt Q9C073 (Q9C073 whole entry, looked up): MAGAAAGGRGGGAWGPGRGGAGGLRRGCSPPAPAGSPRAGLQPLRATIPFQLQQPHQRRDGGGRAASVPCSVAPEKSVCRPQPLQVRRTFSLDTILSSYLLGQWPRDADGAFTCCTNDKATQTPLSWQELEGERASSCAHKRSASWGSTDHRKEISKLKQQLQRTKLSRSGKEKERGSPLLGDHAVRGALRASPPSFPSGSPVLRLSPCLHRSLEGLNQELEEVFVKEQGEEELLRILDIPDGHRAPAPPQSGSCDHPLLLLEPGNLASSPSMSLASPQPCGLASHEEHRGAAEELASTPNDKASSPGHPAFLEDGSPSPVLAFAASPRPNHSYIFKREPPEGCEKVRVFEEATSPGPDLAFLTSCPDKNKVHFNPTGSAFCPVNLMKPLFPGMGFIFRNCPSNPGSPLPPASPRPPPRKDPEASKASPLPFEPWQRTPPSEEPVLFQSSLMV
active: [8] -0.422 | [10] -0.251
inactive: [1] -0.135 | [2] 0 | [3] -0.05 | [4] -0.03 | [5] 0.046 | [6] -0.011 | [7] 0.043 | [9] 0.038 | [11] 0.067

CTNNB1 (UniProt P35222)
inactive: [1] -0.14 | [2] -0.06 | [3] -0.18 | [4] -0.2 | [5] -0.078 | [6] -0.001 | [7] 0.093 | [8] 0.03 | [10] -0.107 | [11] -0.212
active: [9] 1.3

CWC27 (UniProt Q6UX04)
Sequence of UniProt Q6UX04 (Q6UX04 whole entry, looked up): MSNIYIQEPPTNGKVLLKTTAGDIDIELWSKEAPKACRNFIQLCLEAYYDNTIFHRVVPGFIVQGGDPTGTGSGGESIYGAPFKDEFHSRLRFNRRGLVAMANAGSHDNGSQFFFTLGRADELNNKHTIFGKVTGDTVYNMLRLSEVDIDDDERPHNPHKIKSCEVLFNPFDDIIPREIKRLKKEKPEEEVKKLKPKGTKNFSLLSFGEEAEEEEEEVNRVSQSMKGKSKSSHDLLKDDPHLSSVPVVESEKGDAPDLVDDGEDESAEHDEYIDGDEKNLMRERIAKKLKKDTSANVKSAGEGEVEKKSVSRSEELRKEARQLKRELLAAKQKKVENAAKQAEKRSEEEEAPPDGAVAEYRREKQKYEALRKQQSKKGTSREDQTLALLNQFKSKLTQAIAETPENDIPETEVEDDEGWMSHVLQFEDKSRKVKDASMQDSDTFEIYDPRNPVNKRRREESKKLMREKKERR
inactive: [1] -0.062 | [2] 0.016 | [3] -0.142 | [4] -0.103 | [5] 0.113 | [6] 0.062 | [7] 0.089 | [8] 0.062 | [9] -0.092 | [10] 0.026 | [11] -0.019

CUEDC2 (UniProt Q9H467)
Sequence of UniProt Q9H467 (Q9H467 whole entry, looked up): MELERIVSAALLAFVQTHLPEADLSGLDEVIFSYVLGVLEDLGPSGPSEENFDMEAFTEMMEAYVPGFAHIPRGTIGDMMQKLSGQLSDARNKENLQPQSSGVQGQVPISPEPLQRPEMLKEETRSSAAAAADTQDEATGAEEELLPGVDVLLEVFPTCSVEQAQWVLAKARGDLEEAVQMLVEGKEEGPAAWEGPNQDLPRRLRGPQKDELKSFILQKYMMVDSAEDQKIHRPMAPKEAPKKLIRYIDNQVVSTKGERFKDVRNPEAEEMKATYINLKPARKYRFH
inactive: [1] 0 | [2] -0.105 | [3] -0.043 | [4] -0.056 | [5] -0.009 | [6] -0.039 | [7] 0.096 | [8] 0.008 | [9] -0.055 | [10] 0.002 | [11] 0.01

CTSA (UniProt P10619)
Sequence of UniProt P10619 (P10619 whole entry, looked up): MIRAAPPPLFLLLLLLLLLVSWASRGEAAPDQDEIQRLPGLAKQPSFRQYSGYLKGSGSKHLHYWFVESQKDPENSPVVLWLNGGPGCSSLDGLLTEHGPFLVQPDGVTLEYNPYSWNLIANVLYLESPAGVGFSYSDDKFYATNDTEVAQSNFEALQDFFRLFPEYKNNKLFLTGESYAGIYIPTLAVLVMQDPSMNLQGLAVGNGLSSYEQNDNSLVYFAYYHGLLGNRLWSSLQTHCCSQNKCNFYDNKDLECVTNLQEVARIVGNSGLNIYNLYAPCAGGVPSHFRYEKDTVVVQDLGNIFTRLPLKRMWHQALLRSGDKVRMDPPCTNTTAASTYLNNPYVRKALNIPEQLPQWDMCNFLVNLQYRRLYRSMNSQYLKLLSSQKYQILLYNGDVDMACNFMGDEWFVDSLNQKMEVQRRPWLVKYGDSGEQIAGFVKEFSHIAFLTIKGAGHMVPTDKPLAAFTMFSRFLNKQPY
inactive: [1] 0.031 | [2] 0.092 | [3] -0.067 | [4] -0.013 | [5] 0.001 | [6] -0.03 | [7] -0.005 | [8] 0.044 | [9] -0.023 | [10] 0.134 | [11] 0.041

FADS1, A0A0A0MR51
inactive: [1] -0.041 | [2] -0.036 | [3] -0.074 | [4] 0.036 | [5] -0.002 | [6] -0.105 | [7] -0.029 | [8] 0.014 | [9] -0.15 | [10] -0.029 | [11] 0.055

DPH5 isoform 5 (UniProt Q9H2P9)
Sequence of UniProt Q9H2P9 (Q9H2P9 whole entry, looked up): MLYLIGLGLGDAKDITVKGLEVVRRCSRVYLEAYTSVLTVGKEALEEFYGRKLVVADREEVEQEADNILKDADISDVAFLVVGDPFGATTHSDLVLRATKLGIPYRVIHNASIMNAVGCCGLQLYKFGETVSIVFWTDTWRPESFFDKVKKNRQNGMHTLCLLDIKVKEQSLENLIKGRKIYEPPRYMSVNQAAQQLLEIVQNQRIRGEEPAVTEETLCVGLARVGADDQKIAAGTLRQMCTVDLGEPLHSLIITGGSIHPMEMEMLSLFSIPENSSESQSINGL
inactive: [1] -0.036 | [2] -0.005 | [3] 0.209 | [4] -0.003 | [5] -0.018 | [6] -0.009 | [7] 0.017 | [8] -0.008 | [9] 0.109 | [10] 0.038 | [11] -0.045

DMXL1 (UniProt Q9Y485)
inactive: [1] -0.026 | [2] -0.075 | [3] -0.052 | [4] -0.015 | [5] 0.033 | [6] 0.069 | [7] 0.005 | [8] 0.04 | [9] -0.007 | [10] -0.071 | [11] 0.04

DTNBP1 (UniProt Q96EV8)
inactive: [1] -0.022 | [2] -0.011 | [3] -0.038 | [4] -0.063 | [5] 0.033 | [6] 0.091 | [7] -0.001 | [8] -0.013 | [9] -0.032 | [10] -0.042 | [11] 0.004

CYBA (UniProt P13498)
Sequence of UniProt P13498 (P13498 whole entry, looked up): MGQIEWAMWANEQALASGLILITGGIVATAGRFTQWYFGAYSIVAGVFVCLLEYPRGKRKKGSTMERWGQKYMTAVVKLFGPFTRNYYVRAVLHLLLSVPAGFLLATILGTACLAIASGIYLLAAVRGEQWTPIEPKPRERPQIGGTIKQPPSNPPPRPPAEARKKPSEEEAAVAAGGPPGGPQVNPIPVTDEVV
inactive: [1] -0.028 | [2] -0.141 | [3] -0.044 | [4] -0.13 | [5] -0.004 | [6] 0.018 | [7] -0.01 | [8] 0 | [9] -0.01 | [10] -0.041 | [11] 0.069

EFCAB14 (UniProt O75071)
Sequence of UniProt O75071 (O75071 whole entry, looked up): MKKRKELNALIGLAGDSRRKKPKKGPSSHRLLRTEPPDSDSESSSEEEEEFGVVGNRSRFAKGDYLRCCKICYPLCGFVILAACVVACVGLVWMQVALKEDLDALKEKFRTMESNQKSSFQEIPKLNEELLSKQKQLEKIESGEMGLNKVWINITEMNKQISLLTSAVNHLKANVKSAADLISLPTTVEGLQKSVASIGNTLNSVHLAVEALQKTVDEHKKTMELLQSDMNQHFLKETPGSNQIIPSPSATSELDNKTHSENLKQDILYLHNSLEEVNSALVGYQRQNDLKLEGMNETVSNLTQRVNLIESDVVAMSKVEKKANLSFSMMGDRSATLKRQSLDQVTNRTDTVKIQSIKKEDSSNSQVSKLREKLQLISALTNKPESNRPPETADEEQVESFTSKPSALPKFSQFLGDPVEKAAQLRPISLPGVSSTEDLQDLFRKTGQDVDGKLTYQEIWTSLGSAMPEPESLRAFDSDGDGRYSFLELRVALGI
inactive: [1] 0.024 | [2] 0.218 | [3] -0.123 | [4] -0.006 | [5] 0.007 | [6] -0.057 | [7] 0.181 | [8] 0.022 | [9] -0.031 | [10] -0.075 | [11] 0.001

DIAPH1 (UniProt O60610)
Sequence of UniProt O60610 (O60610 whole entry, looked up): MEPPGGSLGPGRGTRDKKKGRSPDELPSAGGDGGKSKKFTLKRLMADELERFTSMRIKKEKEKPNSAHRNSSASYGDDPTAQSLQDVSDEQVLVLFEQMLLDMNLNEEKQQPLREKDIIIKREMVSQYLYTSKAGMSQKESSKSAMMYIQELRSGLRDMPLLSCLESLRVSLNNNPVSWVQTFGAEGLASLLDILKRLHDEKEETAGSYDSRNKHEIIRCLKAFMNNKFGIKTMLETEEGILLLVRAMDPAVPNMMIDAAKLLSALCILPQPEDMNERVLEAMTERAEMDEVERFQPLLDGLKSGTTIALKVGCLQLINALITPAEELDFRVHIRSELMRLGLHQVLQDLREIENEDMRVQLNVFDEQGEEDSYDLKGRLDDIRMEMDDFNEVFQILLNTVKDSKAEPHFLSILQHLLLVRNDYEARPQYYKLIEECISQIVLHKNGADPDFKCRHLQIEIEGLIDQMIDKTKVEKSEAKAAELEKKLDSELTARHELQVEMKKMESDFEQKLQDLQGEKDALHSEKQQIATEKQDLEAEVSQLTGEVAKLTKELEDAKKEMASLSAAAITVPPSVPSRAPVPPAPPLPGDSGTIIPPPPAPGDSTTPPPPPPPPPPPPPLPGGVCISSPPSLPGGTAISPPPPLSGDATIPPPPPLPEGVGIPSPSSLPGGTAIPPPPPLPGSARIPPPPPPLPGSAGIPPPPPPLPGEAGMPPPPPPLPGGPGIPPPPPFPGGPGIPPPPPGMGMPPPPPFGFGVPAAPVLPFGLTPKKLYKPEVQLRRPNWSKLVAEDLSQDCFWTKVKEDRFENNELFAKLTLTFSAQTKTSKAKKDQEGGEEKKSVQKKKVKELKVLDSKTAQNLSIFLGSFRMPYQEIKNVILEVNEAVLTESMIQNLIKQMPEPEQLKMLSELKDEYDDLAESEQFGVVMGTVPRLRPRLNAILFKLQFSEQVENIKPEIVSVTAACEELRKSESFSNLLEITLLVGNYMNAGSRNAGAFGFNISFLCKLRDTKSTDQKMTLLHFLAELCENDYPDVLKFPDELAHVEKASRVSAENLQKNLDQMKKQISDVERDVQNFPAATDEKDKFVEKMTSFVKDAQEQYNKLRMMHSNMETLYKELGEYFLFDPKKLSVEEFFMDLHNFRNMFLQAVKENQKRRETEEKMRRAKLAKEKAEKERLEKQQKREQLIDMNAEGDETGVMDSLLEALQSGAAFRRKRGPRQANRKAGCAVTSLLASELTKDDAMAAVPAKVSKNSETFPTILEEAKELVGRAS
inactive: [1] -0.156 | [2] -0.085 | [3] -0.067 | [4] -0.064 | [5] 0.024 | [6] 0.066 | [7] 0.056 | [8] 0.115 | [9] 0.178 | [10] -0.046 | [11] 0.1

EHD2 (UniProt Q9NZN4)
Sequence of UniProt Q9NZN4 (Q9NZN4 whole entry, looked up): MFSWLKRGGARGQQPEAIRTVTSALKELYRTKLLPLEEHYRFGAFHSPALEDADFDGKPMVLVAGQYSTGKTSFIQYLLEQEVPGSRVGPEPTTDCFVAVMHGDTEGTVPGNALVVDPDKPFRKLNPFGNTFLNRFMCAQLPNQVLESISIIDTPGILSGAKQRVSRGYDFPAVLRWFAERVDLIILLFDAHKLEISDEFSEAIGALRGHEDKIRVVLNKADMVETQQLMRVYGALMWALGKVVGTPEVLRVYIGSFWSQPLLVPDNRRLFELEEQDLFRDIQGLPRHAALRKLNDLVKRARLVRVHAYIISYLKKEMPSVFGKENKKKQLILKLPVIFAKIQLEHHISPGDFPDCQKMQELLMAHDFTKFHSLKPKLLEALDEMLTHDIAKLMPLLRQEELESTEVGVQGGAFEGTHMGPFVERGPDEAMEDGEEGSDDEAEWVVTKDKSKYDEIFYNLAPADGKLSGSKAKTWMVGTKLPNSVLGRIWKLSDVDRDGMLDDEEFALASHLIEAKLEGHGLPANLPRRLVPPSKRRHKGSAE
inactive: [1] -0.034 | [2] -0.048 | [3] -0.072 | [4] -0.096 | [5] 0.033 | [6] 0.055 | [7] 0.048 | [8] 0.012 | [9] -0.04 | [10] -0.015 | [11] -0.038
